The test system of test [1] is Wnt5a (protein binding on small-molecule microarray). Description: Wnt5a binders on small-molecule microarray, primary screen, biophysical, 635/667 nm fluorescence (AID 1142).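 Note: fluorescence read at 667 nm with signal to noise per printed feature.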 The conditions noted are these: 635 nm fluorescence, higher = more signal.
Test [2] can be described thus: cell viability in Huh7 cells, primary screen, cytotoxicity control for HCV replication inhibitor project, CellTiter-Glo luminescence, basal, 48 h (AID 1143).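 Note: Huh7 hepatoma cells carrying a hepatitis C replication reporter with no stimulus; test concentration not given here.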 The conditions noted are these: Huh7 HCV replicon, higher = more signal, called active from +8 up or from −8 down. For orientation: In ATP-based viability assays light output follows the ATP content of the culture.

Test [3] is described as follows: P. aeruginosa biofilm formation inhibitors, primary screen, PAO1 strain, BacTiter-Glo luminescence, LB-PBS (AID 1144). The settings on record: 12 h, higher = more signal.
Test [4] can be described thus: CREB reporter modulators without forskolin, primary screen, cell-based, PC12, CRE-LacZ reporter, unstimulated (AID 1145). The conditions noted are these: no forskolin, luminescence, 4.5 h, higher = more signal, called active from +8 up or from −8 down.
Test [5] is described as follows: CREB reporter modulators under forskolin, primary screen, cell-based, PC12, CRE-LacZ reporter, forskolin-stimulated (AID 1146).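 Note: PC12 cells with 6xCRE LacZ reporter stimulated by forskolin 10 µM; beta-galactosidase reporter signal reflecting CREB driven transcription.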 The conditions noted are these: luminescence, 4.5 h, higher = more signal, called active from +8 up or from −8 down.
Test [6] has as its target Streptavidin (Streptomyces avidinii) (UniProt P22629). Put plainly: streptavidin binders on small-molecule microarray, primary screen, artefact control for SMM compound annotation, biophysical, 635/667 nm fluorescence (AID 1147).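 Note: signal reflects streptavidin binding to arrayed compounds as a control protein.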 The settings on record: streptavidin binding, higher = more signal.
Test [7] in a line: small-molecule binders of probe aInhba, primary screen, biochemical, small-molecule microarray, 635/667 nm fluorescence (AID 1148).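 Note: score merges 667nm spot fluorescence with signal-to-noise for antibody binding to printed compounds.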 The conditions noted are these: higher = more signal.
For test [8], the target named is Torsin-1A (Homo sapiens) (UniProt O14656). Description: torsin A binders from cell lysate, primary screen, small-molecule microarray, wild-type, 635/667 nm (AID 1149). The settings on record: COS7 hTOR1A-WT lysate, 635 nm fluorescence, higher = more signal.
The target is the same in test [9]. Description: small-molecule binders of mutant TOR1A in lysate, primary screen, cell lysate, small-molecule microarray, COS7 lysate, 635/667 nm fluorescence (AID 1150).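 Note: score pools 667 nm emission and signal to noise measuring lysate protein binding.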 The conditions noted are these: COS7 hTOR1A mutant lysate, 635 nm fluorescence, higher = more signal.
Test [10] deals with Sonic hedgehog protein (Shh). Put plainly: small-molecule binders of Shh protein, primary screen, biochemical, small-molecule microarray, 635/667 nm fluorescence (AID 1151).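 Note: Shh protein binding to compounds spotted on small-molecule microarray slides; score combines spot fluorescence intensity with signal-to-noise across triplicate slides.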 The settings on record: small-molecule microarray binding, 635 nm fluorescence; higher = more signal.
The nature of test [11]: E. coli DRC41 culture turbidity changes, primary screen, E. coli filamentation inducer project, strain DRC41, OD650, 48 h (AID 1152).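 Note: E. coli MC1000 strain DRC41 lacking acrAB efflux pump and sulA.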 The settings on record: E. coli DRC41 (acrAB sulA), higher = more signal, called active from +8 up or from −8 down.
Test [12] can be described thus: small-molecule binders of probe aLefty1, primary screen, biochemical, small-molecule microarray, 635/667 nm fluorescence (AID 1153).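 Note: score merges spot fluorescence with signal-to-noise ratio from the scanned slide images.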 The conditions noted are these: higher = more signal.
Test [13] is described as follows: PSAC antagonists in infected red cells, primary screen, cell-based, P. falciparum Indochina, OD700, 1 h (AID 1154). The conditions noted are these: P. falciparum Indochina infected RBC osmotic lysis, higher = more signal, called active from +8 up or from −8 down.
A short description of test [14]: PSAC antagonists in infected red cells, primary screen, cell-based, P. falciparum Indochina, OD700, 2 h (AID 1155).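 Note: lysis reports solute entry through the parasite surface anion channel PSAC; channel blockers reduce lysis of infected cells.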 The settings on record: P. falciparum Indochina infected erythrocytes, osmotic lysis OD700; higher = more signal, called active from +8 up or from −8 down.
Test [15] can be described thus: osmotic lysis modulators in infected erythrocytes, primary screen, PSAC antagonist project, cell-based, P. falciparum Indochina, OD700, 3 h (AID 1156). The conditions noted are these: higher = more signal, called active from +8 up or from −8 down.
A short description of test [16]: PSAC antagonists in infected red cells, primary screen, cell-based, P. falciparum Indochina, OD700, 18 h (AID 1157). The settings on record: P. falciparum Indochina infected erythrocytes, osmotic lysis OD700, 18 h; higher = more signal, called active from +8 up or from −8 down.
Test [17] in a line: modulators of S6 phosphorylation in cells, primary screen, cell-based, A549, cytoblot, luminescence, serum-stimulated (AID 1158).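 Note: serum-stimulated A549 lung adenocarcinoma cells; signal is phosphorylated S6 detected by cytoblot immunostaining with HRP secondary.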 The settings on record: A549 phospho-S6 cytoblot, 5 h, higher = more signal.
Test [18] has as its target NADPH oxidase 2 (Homo sapiens) (UniProt P04839). Put plainly: NOX2-dependent H2O2 signal modulators, primary screen, NOX inhibitor project, cell-based, HEK293-NOX2, PMA-stimulated, Amplex Red fluorescence (AID 1159). Note: test concentration not given here. The conditions noted are these: 45 min, higher = more signal, called active from +8 up or from −8 down.
Test [19] deals with NADPH oxidase 4 (Homo sapiens) (UniProt Q9NPH5). Description: NOX4-dependent H2O2 signal modulators, primary screen, NOX inhibitor project, cell-based, HEK293-NOX4, tetracycline-induced, Amplex Red fluorescence (AID 1160). The settings on record: 45 min, higher = more signal, called active from +8 up or from −8 down.
For test [20], the target named is NADPH oxidase 5 (Homo sapiens) (UniProt Q96PH1). Put plainly: NOX5-dependent H2O2 signal modulators, primary screen, NOX inhibitor project, cell-based, HEK293-NOX5, Amplex Red fluorescence (AID 1161). The settings on record: HEK293-NOX5, ionomycin, 45 min, higher = more signal.

The source made the active and inactive calls. Unless noted, the rule behind the calls is not given here.

Sequence of NADPH oxidase 4 (Homo sapiens) (Q9NPH5 whole entry, looked up): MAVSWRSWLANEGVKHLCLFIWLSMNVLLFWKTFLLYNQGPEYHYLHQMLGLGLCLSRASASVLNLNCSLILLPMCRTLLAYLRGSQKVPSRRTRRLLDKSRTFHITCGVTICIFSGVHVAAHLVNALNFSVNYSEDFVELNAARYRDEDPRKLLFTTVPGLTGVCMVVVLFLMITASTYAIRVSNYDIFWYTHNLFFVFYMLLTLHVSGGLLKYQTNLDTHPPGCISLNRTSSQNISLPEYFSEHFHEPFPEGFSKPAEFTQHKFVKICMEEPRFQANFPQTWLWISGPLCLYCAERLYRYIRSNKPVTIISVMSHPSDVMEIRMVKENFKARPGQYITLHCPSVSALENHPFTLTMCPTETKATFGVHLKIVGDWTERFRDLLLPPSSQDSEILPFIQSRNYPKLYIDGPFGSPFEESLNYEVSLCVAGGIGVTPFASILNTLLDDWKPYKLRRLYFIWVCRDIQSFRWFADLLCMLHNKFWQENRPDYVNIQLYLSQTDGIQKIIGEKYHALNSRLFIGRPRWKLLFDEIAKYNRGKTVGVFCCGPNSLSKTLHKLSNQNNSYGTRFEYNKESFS
Sequence of NADPH oxidase 2 (Homo sapiens) (P04839 whole entry, looked up): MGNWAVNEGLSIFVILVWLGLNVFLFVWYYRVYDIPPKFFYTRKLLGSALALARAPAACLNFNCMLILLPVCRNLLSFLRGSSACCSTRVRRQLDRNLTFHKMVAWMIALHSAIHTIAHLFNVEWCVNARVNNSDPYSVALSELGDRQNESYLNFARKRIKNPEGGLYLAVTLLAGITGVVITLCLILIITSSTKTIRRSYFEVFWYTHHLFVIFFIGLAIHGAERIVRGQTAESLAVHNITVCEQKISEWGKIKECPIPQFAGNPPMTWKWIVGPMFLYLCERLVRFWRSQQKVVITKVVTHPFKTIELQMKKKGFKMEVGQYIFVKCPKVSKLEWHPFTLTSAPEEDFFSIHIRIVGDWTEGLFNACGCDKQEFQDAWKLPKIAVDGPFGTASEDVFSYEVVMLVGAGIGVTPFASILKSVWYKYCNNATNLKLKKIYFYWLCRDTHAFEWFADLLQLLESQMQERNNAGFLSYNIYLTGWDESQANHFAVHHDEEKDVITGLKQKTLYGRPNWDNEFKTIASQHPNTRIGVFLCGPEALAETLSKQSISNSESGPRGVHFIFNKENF
Sequence of Streptavidin (Streptomyces avidinii) (P22629 whole entry, looked up): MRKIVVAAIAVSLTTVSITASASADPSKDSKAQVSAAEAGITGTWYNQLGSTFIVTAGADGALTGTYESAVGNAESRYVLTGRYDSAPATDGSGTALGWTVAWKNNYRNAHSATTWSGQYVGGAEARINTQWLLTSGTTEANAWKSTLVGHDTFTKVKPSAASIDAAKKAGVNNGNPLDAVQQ
Sequence of NADPH oxidase 5 (Homo sapiens) (Q96PH1 whole entry, looked up): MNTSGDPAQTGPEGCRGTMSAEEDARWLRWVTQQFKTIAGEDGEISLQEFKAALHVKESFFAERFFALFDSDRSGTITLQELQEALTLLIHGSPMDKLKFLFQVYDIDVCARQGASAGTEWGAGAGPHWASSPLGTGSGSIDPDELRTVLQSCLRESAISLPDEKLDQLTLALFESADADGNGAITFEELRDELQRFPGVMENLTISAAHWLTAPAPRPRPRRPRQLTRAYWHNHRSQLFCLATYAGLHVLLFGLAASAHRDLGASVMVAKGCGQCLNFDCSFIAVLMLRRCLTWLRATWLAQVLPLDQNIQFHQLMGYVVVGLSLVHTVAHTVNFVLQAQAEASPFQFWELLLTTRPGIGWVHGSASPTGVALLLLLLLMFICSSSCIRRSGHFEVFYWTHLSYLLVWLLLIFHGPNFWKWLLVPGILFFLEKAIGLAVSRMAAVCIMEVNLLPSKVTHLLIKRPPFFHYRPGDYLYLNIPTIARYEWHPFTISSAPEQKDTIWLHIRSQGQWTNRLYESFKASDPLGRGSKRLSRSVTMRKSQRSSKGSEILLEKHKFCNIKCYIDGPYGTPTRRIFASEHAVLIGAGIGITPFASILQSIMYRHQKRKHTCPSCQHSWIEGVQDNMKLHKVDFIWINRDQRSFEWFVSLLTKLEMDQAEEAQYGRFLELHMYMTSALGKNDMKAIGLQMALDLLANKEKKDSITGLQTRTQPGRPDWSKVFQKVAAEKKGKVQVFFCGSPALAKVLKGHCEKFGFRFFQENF
Sequence of Torsin-1A (Homo sapiens) (O14656 whole entry, looked up): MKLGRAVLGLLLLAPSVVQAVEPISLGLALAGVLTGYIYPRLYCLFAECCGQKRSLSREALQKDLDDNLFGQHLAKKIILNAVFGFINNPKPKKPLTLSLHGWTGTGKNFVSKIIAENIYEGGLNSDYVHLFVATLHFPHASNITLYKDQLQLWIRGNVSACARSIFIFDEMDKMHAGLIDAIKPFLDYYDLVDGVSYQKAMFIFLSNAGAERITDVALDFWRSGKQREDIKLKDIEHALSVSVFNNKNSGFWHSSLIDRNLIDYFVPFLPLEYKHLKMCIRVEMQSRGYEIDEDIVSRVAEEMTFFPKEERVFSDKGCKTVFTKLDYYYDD

With `CCCC1(C(=O)OC)C=C2C(=C(c3ccccc3)C(=O)C2C)CN1` (stereo not given), the composite z-score in test [1] was 0.256; in test [6], 0.312; in [7], 0.27; with Torsin-1A (Homo sapiens) [8], 0.52; with Torsin-1A (Homo sapiens) [9], 0.0656; in [10], -0.599. In test [12], this molecule came in with a composite z-score of 0.51. Moreover, the z-score in test [2] was -0.752 (inactive); in test [3] it was 0.153 (inactive); in test [4], -0.375 (inactive); in test [5] it was 0.966 (inactive); in test [11], -1.23 (inactive); in test [13], 2.2 (inactive). Besides, the z-score in test [14] was 0.194 (inactive); in test [15] it was 0.923 (inactive); in test [16] it was 0.324 (inactive); in [17] it was -0.267; in [18] it was -0.2 (inactive); in [19], -2.64 (inactive). Moreover, in test [20], the z-score was -2.63.

For `C[N+](C)(C)CCCC[C@@H]1NC(=O)[C@@H]2C[C@H](C(=O)NCCCCCN)[C@H](c3ccc(O)cc3)N2C1=O`, the composite z-score came to 0.557 in test [1]; 1.49 in test [6]; 0.491 in test [7]; 0.632 in the test with Torsin-1A (Homo sapiens) [8]; 0.659 with Torsin-1A (Homo sapiens) [9]; 1.61 in test [10]. In [12], this molecule yielded a composite z-score of 0.906. The z-score was -0.496 (inactive) in test [2]; -0.771 (inactive) in test [3]; 0.143 (inactive) in [4]; -0.441 (inactive) in test [5]; 1.31 (inactive) in [11]; 0.455 (inactive) in test [13]. Besides, the z-score in test [14] was 0.0158 (inactive); in test [15], -0.284 (inactive); in [16] it was -1.78 (inactive); in test [17], 0.612; in test [18], -0.102 (inactive); in test [19], -0.316 (inactive). The molecule also returned a z-score in [20] of 1.33.

Consider `NC(=O)NCC#Cc1ccc2c(c1)[C@]1(C(=O)N2)[C@H](C(=O)O)[C@H]2C(=O)O[C@H](c3ccccc3)[C@H](c3ccccc3)N2[C@@H]1c1ccc(O)cc1`, for which the composite z-score in test [1] is -0.0543; in [6], 1.48; in test [7], 0.174; with Torsin-1A (Homo sapiens) [8], -0.359; with Torsin-1A (Homo sapiens) [9] it was -0.245; in [10] it was 1.02. This molecule also registered a composite z-score in test [12] of 0.642. Also, the z-score in [2] was 0.164 (inactive); in test [3], -0.36 (inactive); in [4], 0.892 (inactive); in test [5], -0.89 (inactive); in [11] it was -1.29 (inactive); in test [13] it was 0.141 (inactive). The z-score is 0.0468 (inactive) in [14]; -0.357 (inactive) in test [15]; 0.27 (inactive) in test [16]; -0.603 in test [17]; 1.17 (inactive) in test [18]; -0.399 (inactive) in test [19]. The z-score in test [20] was -0.349.

Consider `O=C(O)C1N=C(c2ccc(OCCCO)cc2)N(c2ccccc2)O1` (stereo not given), for which the composite z-score in test [1] was 0.222; in test [6], 0.926; in [7], -0.166; with Torsin-1A (Homo sapiens) [8] it was 0.666; with Torsin-1A (Homo sapiens) [9], 1.72; in [10], 0.287. In [12], the composite z-score came out at 0.0245. The z-score was -0.205 (inactive) in test [2]; 1.3 (inactive) in [3]; 0.101 (inactive) in test [4]; 1.16 (inactive) in test [5]; 0.0785 (inactive) in test [11]; 18.5 (active) in test [13]. In addition, the z-score in test [14] is 2.35 (inactive); in [15], 0.874 (inactive); in test [16], 0.497 (inactive); in test [17] it was -0.284; in test [18], -2.6 (inactive); in [19] it was 0.0373 (inactive). In test [20], the z-score was -0.638.

The values are drawn from PubChem BioAssay.
